VACV Venus inh = inhibitors of vaccinia virus (Venus reporter); 330,000 tested, 0.46% active; Vaccinia virus Venus reporter expression, fluorescence; Potency, µM (top dose mostly 36.5 µM), without a hit: at the top dose activity change, negative = inhibition, actives largely listed as inhibitors; calls by dose curve; tested in A549 cells; also: potency is read from the fitted curve at half-maximal effect; nearly all actives have a fitted effect of over 30% in size
Vaccinia mCherry = vaccinia inhibition (mCherry reporter). Vaccinia virus mCherry reporter infection, fluorescence. Potency, µM (series often up to 36.5 µM), for the others: at the highest dose activity change, negative = inhibition, actives largely listed as inhibitors. 310,000 tested, 0.63% active. AID 720579; calls by dose curve; tested in A549 cells; also: potency is read from the fitted curve at half-maximal effect; nearly all actives have a fitted effect of over 35% in size
HCMV antiviral = inhibitors of human cytomegalovirus | AID 1259415 | activity change, negative = inhibition, % at 57.5 µM | HFF cells, HCMV-luciferase reporter, 72 h; hits give low values | 410,000 tested, 4.5% active; in the data active = activity change below about -60%; inconclusive = no clear call, values can overlap the other calls; inactive = above about -39%
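Inhibition of viral replication was scored as loss of reporter luminescence in HFFs infected with HCMV-luciferase (MOI 1 PFU/cell) for 72 h; compounds tested at 2 doses, normalized to buffer and Salinomycin controls.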
FBPA Giardia inh = inhibitors of Giardia lamblia fructose-1,6-bisphosphate aldolase; 290,000 tested, 0.71% active; Potency, µM (titrated, usually from 59.6 µM), inactives show top-dose activity, negative = inhibition, actives largely listed as inhibitors; A8B2U2; purified Giardia FBPA; also: potency is read from the fitted curve at half-maximal effect; nearly all actives have a fitted effect of over 55% in size
Target sequence (A8B2U2 whole entry, looked up): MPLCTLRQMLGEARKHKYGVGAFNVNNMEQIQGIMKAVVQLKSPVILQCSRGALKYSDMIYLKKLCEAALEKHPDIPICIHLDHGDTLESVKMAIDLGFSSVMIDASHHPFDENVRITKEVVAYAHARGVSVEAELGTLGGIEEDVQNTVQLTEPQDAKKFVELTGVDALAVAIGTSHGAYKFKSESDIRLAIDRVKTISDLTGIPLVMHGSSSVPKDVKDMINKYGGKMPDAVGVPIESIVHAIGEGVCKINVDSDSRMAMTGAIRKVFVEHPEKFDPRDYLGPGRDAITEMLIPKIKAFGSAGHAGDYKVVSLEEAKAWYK
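Giardia FBPA (40 nM reagent) was preincubated 10 min at RT with compound (up to 57.5 uM final), then substrate plus GAPDH/TPI/NAD/arsenate coupling system with diaphorase/resazurin was added; resorufin fluorescence (525/598 nm) was read after 20 min.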
FMDV antiviral = blocks foot and mouth disease virus | FMDV antiviral cell-based qHTS | Potency, µM (highest dose often 57.9 µM), for inactives: at the highest dose activity change, negative = inhibition, hits mostly inhibitors | 410,000 tested, 1.2% active | AID 1159524; calls by dose curve; tested in HEK293T cells; also: read-out not given here; potency is read from the fitted curve at half-maximal effect; nearly all actives have a fitted effect of over 45% in size
HCV inhibitor = inhibitors of hepatitis C virus infection; AID 651820; Huh7.5.1 HCVcc-Cre infection, luciferase reporter, 44 h; Potency, µM (doses to about 41.8 µM), without a hit: at the highest dose activity change, negative = inhibition, actives largely listed as inhibitors; 340,000 tested, 3.4% active; also: potency is read from the fitted curve at half-maximal effect
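Luciferase read-out (15 sec integration) after a 15 min room-temperature substrate step quantifies HCVcc-Cre infection. Cells, 1,000 per well, had compound added 4 h post-plating, then virus at ~0.5 moi, and were cultured 44 h.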
* hit, by the source's call. Hits are enriched below; roughly 7.5% of the tested compounds scored in any of these assays. Unless noted, calls follow the shape of the dose curve; as a rule, active = well fitted curve in the direction sought with a large enough effect; inconclusive = small, poorly fitted or top-dose-only effect, or another doubt; inactive = no such curve, though single readings can be large; an effect the other way counts as inactive or inconclusive. % is scaled to controls: 0 for no effect and ±100 for the full control effect.

Screening Cc1noc(C)c1CC(=O)N1CCOc2c(cc(-c3nc4ccccc4s3)cc2OC2CCOC2)C1 (centres undefined) returned VACV Venus inh -3%, Vaccinia mCherry -4% and FMDV antiviral -9%.
For O=C(c1ccc(-c2ccccc2)cc1)N1CCC2CC1c1cc(-c3ccc4c(c3)OCO4)ccc12 (centres undefined) the results were VACV Venus inh -3%, Vaccinia mCherry 6%, HCMV antiviral -7 and FMDV antiviral 23%.
COc1cc(O)c(CC=C(C)C)c(O)c1C(=O)CCc1ccc(O)cc1 was read as VACV Venus inh inconclusive, Vaccinia mCherry inconclusive, HCMV antiviral -15, FBPA Giardia inh -10%, FMDV antiviral -10% and HCV inhibitor 0.71µM*.
For Cc1ccc(Cl)cc1NC(=O)Nc1cccc(OCc2cc(=O)n3ccccc3n2)c1 the results were VACV Venus inh -9%, Vaccinia mCherry -8%, HCMV antiviral -65* and FMDV antiviral 5%.
`O=C(N/N=C/c1ccc[nH]1)c1ccccc1O` gave VACV Venus inh -7%, Vaccinia mCherry -13%, HCMV antiviral -92*, FBPA Giardia inh inconclusive, FMDV antiviral 0% and HCV inhibitor -11%.
`FC(F)(F)c1ccccc1-c1nc(NC2CCNCC2)c2ccccc2n1` gave FBPA Giardia inh 2% and FMDV antiviral -14%.
`O=[N+]([O-])c1ccc(C[n+]2cccc3c4ccccc4ccc32)cc1` gave VACV Venus inh -26%, Vaccinia mCherry inconclusive, HCMV antiviral -81*, FBPA Giardia inh -4%, FMDV antiviral -29% and HCV inhibitor -29%.
Screening N#Cc1ccc(C(=O)N2CCC3CC2c2cc(-c4ccc(F)cc4)ccc23)cc1 (centres undefined) returned VACV Venus inh 0%, Vaccinia mCherry -17%, HCMV antiviral 10, FMDV antiviral 0% and HCV inhibitor 35µM*.
`CCOc1ccc2[nH]c3c(NCCO)ncnc3c2c1` gave HCMV antiviral 48, FBPA Giardia inh 12%, FMDV antiviral 13% and HCV inhibitor 13%.
CCOC(=O)c1ccc2[nH]c3c(c2c1)CCCC3 was read as HCMV antiviral 72, FBPA Giardia inh 1%, FMDV antiviral 66% and HCV inhibitor 7%.
Screening CCN1C(=O)[C@H]2[C@@H](c3ccc(-c4ccc(OC)cc4)cc3)N[C@@](C)(C(=O)OC)[C@H]2C1=O returned VACV Venus inh -7%, Vaccinia mCherry inactive, HCMV antiviral -10, FMDV antiviral -16% and HCV inhibitor 6%.
`COc1ccc(S(=O)(=O)NCC2CCCN(Cc3ccc(OC)cc3F)C2)cc1` (centres undefined) gave VACV Venus inh -19%, Vaccinia mCherry inactive, HCMV antiviral 0, FMDV antiviral -1% and HCV inhibitor inconclusive.
Screening CCOC(=O)C1=CCN(S(=O)(=O)c2ccccc2C)C1c1ccc(Cl)c(Cl)c1 (centres undefined) returned VACV Venus inh 3%, Vaccinia mCherry 10%, HCMV antiviral -76* and FMDV antiviral -22%.
Screening N#C/C(=C(/O)COC(=O)CCC1CCCCC1)c1nc2ccccc2[nH]1 returned VACV Venus inh 12%, Vaccinia mCherry -11%, HCMV antiviral -69*, FBPA Giardia inh -10%, FMDV antiviral inconclusive and HCV inhibitor 12%.
`Cc1cccc(N=C2NN=C(c3c(C)[nH]c4ccccc34)CS2)c1` gave VACV Venus inh inconclusive, Vaccinia mCherry inconclusive, HCMV antiviral -99*, FBPA Giardia inh -9%, FMDV antiviral inconclusive and HCV inhibitor inconclusive.
Screening COc1ccc(OC)c(NC(=O)C2CCN(c3cc(-c4ccccc4)nc4ncnn34)CC2)c1 returned HCMV antiviral inconclusive, FBPA Giardia inh -8%, FMDV antiviral -10% and HCV inhibitor 14µM*.
For O=C(Nc1cccc(C(F)(F)F)c1)Nc1ccc(N2CCCC2)c(S(=O)(=O)Nc2ccccc2Cl)c1 the results were VACV Venus inh 11µM*, Vaccinia mCherry 11µM*, HCMV antiviral -100*, FBPA Giardia inh -12%, FMDV antiviral 17% and HCV inhibitor 2.2µM*.
For O=C1NC[C@H](CCCCN2C[C@H](Cc3ccc(O)cc3)N(CC3CCCCC3)C(=O)C2=O)N(Cc2ccccc2)C1=O the results were VACV Venus inh -2%, Vaccinia mCherry 1%, HCMV antiviral -75* and FMDV antiviral -18%.

Screens (PubChem BioAssay)
